A selection: hits, their analogues and other compounds. The true share with any hit is near 2.9%.
ADAM17 inh – ADAM17 inhibitors, primary screen, biochemical, QFRET. AID 720648, 2013. Disintegrin and metalloproteinase domain-containing protein 17 (Homo sapiens), P78536. 370,000 compounds, 0.83% hits. recombinant ADAM17, EDANS/DABCYL FRET peptide cleavage. inhibition, % at 6.95 µM;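 active means inhibition above the mean of compounds lying between control limits plus 3 SD, set per campaign, cut at about 8.5% in these data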;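 further: 0% = DMSO-only wells as the low control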
PLCg1 inh – PLC-gamma1 enzyme inhibitors, primary screen, biochemical, fluorescence, purified enzyme. fluorogenic substrate. inhibition, % at 12.2 µM. 370,000 compounds, 0.84% hits. AID 720700, 2013; in the data active means inhibition above about 9.5%
proKLK7 act – proKLK7 zymogen activators, primary screen, biochemical, fluorescence intensity. Kallikrein-7 (Homo sapiens), P49862. purified proKLK7, EDANS-DABCYL substrate fluorescence; 100% is mature enzyme control, 0% vehicle. activation, % at 7 µM. 370,000 compounds, 0.9% hits;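 active means activation above the mean of all tested compounds plus 3 SD, computed per campaign excluding outliers beyond control limits, cut at about 13% in these data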
PLCb3 inh – human PLC-beta3 inhibitors, primary screen, biochemical, fluorescence. inhibition, % at 12.2 µM. 370,000 compounds, 0.18% hits. AID 720704, 2013. 1-phosphatidylinositol 4,5-bisphosphate phosphodiesterase beta-3 (Homo sapiens), Q01970. Purified PLC-beta3, fluorogenic substrate; in the data active means inhibition above about 11%;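 further: 0% = median of compound wells on plate and 100% = full blocker control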
ADAM10 inh – human ADAM10 inhibitors, primary screen, biochemical, QFRET, HTS; Disintegrin and metalloproteinase domain-containing protein 10 (Homo sapiens), O14672; recombinant ADAM10, EDANS/DABCYL FRET peptide cleavage, 3 h; inhibition, % at 7 µM; 370,000 compounds, 0.62% hits;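 active means inhibition above a per-campaign cutoff equal to the mean of compounds falling between control-based bounds plus 3 SD, cut at about 20% in these data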;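 further: 0% = DMSO wells while the 100% control is not disclosed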
proKLK7 act conf – proKLK7 zymogen activators, confirmation, biochemical, fluorescence intensity, triplicate | shares compounds with proKLK7 act | purified proKLK7, EDANS-DABCYL substrate fluorescence; scaled: vehicle 0, mature enzyme 100 | activation, % at 7 µM | 3,200 compounds, 68% hits;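 active means activation, as change over the incubation, above the mean of all tested compounds plus 3 SD, cut at about 13% in these data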
EDANS interfere – EDANS-DABCYL substrate optical interference, artefact control for kallikrein-7 zymogen activator project, biochemical, fluorescence intensity, high throughput; activation, % at 7 µM; 3,200 compounds, 80% hits; no enzyme, 4 h; solvent 0%, active enzyme control 100%; shares compounds with proKLK7 act;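 active means activation above the all-compound mean plus 3 SD, ignoring values outside control-based bounds, cut at about 4.8% in these data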;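 further: value is the 4 h activation minus the activation read at time zero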
EDANS interf – EDANS fluorescence interference in dose response, no enzyme; EC50, µM; shares compounds with proKLK7 act; EDANS-DABCYL peptide fluorescence interference; 250 compounds, 20% hits;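 active means compounds that raise the fluorescence signal in this interference counterscreen, with EC50 at or below 10 µM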;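 further: intact quenched peptide substrate alone read at 355 nm excitation and 520 nm emission; signal is fluorescence gain from T0 to T4 after four hours at room temperature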
* marks the source's active call; other numbers are inactive results; i = inactive; . = no result given.

SMILES	ADAM17 inh	PLCg1 inh	proKLK7 act	PLCb3 inh	ADAM10 inh	proKLK7 act conf	EDANS interfere	others
O=c1ccc2cc(O[C@@H]3O[C@@H](CO)[C@H](O)[C@@H](O)[C@@H]3O)c(O)cc2o1	i	i	65.5*	i	i	76.7*	83.7*
CC(C)NC(C)C(=O)c1ccc2ccccc2c1 (centres undefined)	-30.7	-76.5	26.6*	-93.7	-93.2	3.9	8.3*
O=C1NC(=O)C(=Cc2cc3c(cc2[N+](=O)[O-])OCO3)C(=O)N1	-13.7	-26.6	14.8*	-48.7	-49.3	5.5	7.9*
c1ccc2c(c1)[nH]c1cnccc12	-183.4	-276.5	46.3*	-377.3	i	17.9*	21.5*
COC(=O)C1=CO[C@@H](C)[C@@H]2CN3CC[C@]4(C(=O)Nc5ccccc54)[C@@H]3C[C@H]12	-4.3	-3.0	0.8	-5.5	1.5	.	.
CCc1nccc2c1[nH]c1ccccc12	-497.1	i	45.6*	i	i	47.2*	46.1*
COC(=O)C1=C(c2ccccc2OCc2ccccc2)C[C@@H]2CC[C@H]1N2C(=O)NCc1ccc(C(F)(F)F)cc1	3.0	-0.9	0.3	-0.8	8.9	.	.
CCCN1CCC[C@H](c2cccc(O)c2)C1	0.6	0.2	0.0	1.8	7.0	.	.
CCN(CCNc1ccc([N+](=O)[O-])c2cccnc12)S(=O)(=O)c1ccccc1	-2.2	-1.5	0.6	-1.2	-9.6	.	.
COCCN1Cc2cc(=O)n3c([nH]c4ccccc43)c2C1=N	i	-332.0	22.1*	i	i	18.9*	-8.0	EDANS interf=>69.5
Cc1cccc(N2CCc3c2nc2ccccc2c3N)c1	-129.7	i	21.9*	i	-424.8	-26.6	-21.6
COC(=O)C1=C(c2ccc(OC)c(OC)c2)C[C@@H]2CC[C@H]1N2C(=O)NCCOc1ccccc1Cl	-3.4	-1.9	0.8	-1.9	-2.5	.	.
Cc1cc(=O)oc2cc(OCC(=O)N3CCN(C(C)c4ccccc4)CC3)c(Cl)cc12 (centres undefined)	i	i	37.7*	i	i	63.1*	75.2*
COCCCn1c(N)c(C(=O)OC(C)COC)c2nc3ccccc3nc21 (centres undefined)	i	i	52.1*	i	i	75.5*	70.7*
C[C@@H]1NCCc2cc(O)c(O)cc21	-5.6	-0.4	1.0	-1.4	-5.7	.	.
COc1ccc2c(c1)c(C(=O)C(C)N1CCCCC1)c(C)n2C (centres undefined)	-4.0	-3.8	-0.5	-11.6	-0.4	.	.
CN(C)[C@@H]1C(=O)C(C(N)=O)=C(O)[C@@]2(O)C(=O)C3=C(O)c4c(O)ccc(Cl)c4[C@@](C)(O)C3C[C@@H]12 (some centres undefined)	-45.0	-55.2	24.6*	-74.5	-127.0	16.8*	16.9*
Cc1cccc(N2C(=O)NC(=O)/C(=C/c3cc4c(cc3[N+](=O)[O-])OCO4)C2=O)c1	-22.1	-74.7	15.9*	-106.6	-70.7	75.7*	76.4*
O=C(N/N=C/c1c(O)n(-c2ccccc2)c(=S)[nH]c1=O)c1ccccc1	-1.6	-11.3	-1.2	-23.0	-3.2	.	.
O=c1[nH]c2ccccc2n1C1CCN(C(c2cccc3ccccc23)c2nnnn2Cc2ccccc2)CC1 (centres undefined)	6.1	2.4	0.9	2.3	18.0	.	.
COc1ccc(-c2cc(=NCCCCCC(=O)O)c3cc(C)ccc3o2)cc1	i	i	105.2*	i	i	64.3*	71.7*
c1ccc2oc(-c3ccc4c(c3)CNCc3cnnn3-4)cc2c1	-245.3	-128.5	22.0*	-183.4	i	18.9*	19.1*
Cc1nccc2c1[nH]c1ccccc12	-389.2	i	36.5*	i	i	31.6*	36.0*
COc1ccc(-c2cc(=Nc3cccc(C(=O)O)c3)c3cc(C)ccc3o2)cc1	-486.0	-79.9	-8.4	-126.4	i	.	.
COCCNC(=O)N1[C@H]2CC[C@@H]1C(C(=O)OC)=C(c1ccc(-c3ccccc3)c(F)c1)C2	-2.5	-0.6	0.4	0.2	-4.1	.	.
SMILES	ADAM17 inh	PLCg1 inh	proKLK7 act	PLCb3 inh	ADAM10 inh	proKLK7 act conf	EDANS interfere	others
O=C(c1cccn2c(=O)c3ccccc3nc12)N1CCC2(CC1)OCCO2	-347.1	i	39.8*	i	i	41.6*	49.2*
Nc1ccc2ccc3cccc[n+]3c2c1	-22.2	i	94.8*	i	-52.8	72.7*	66.2*
O=c1c(C=NCc2cccs2)c(O)n(C2CCCCC2)c(=O)n1C1CCCCC1	3.2	4.5	0.2	9.8	3.9	.	.
O=C(c1ccc2c3c(cccc13)CC2)C1CCCN(CC2CC2)C1 (centres undefined)	-297.6	-309.1	43.1*	-325.7	i	-13.1	-4.2
O=P1(c2ccccc2)CC=CC1	-2.6	3.9	0.3	2.3	-2.1	.	.
CCCCn1c(N)c(C(=O)NCCN2CCOCC2)c2nc3ccccc3nc21	-435.4	i	-26.9	i	i	.	.
O=[N+]([O-])NC1=NCN(Cc2ccco2)CN1Cc1ccco1	-0.2	0.7	0.5	2.7	-0.8	.	.
CCOC(=O)c1c(N)n(CCN2CCCCC2)c2nc3ccccc3nc12	i	i	154.3*	i	i	28.9*	17.3*
C[n+]1c(-c2ccccc2)c2cc(N)ccc2c2ccc(N)cc21	-2.4	-137.4	5.6	-186.7	-10.5	.	.
CC(C(=O)c1ccc2ccccc2c1)N1CCCCC1 (centres undefined)	-54.2	-156.7	31.8*	-178.1	-146.5	-1.6	0.9
O=C(c1ccccc1F)c1cn(CC(=O)N2CCCC2)c2ccccc12	-0.3	3.7	0.1	4.3	10.2	.	.
CN1C(=O)N(C)C(=O)C2(Sc3ccccc3C2=O)C1=O	-90.6	-97.3	12.8*	-120.2	-340.9	247.1*	232.8*
COc1cc2c(cc1OC)CC[N+](C)=C2	-208.3	i	42.8*	i	i	57.7*	52.6*
COc1ccc(C(c2nnnn2Cc2ccccc2)N2CCC(n3c(=O)[nH]c4ccccc43)CC2)cc1 (centres undefined)	-0.6	-0.1	-0.1	-0.1	-0.2	.	.
COC(=O)C1=C(c2ccc(F)cc2OCc2ccccc2)C[C@@H]2CC[C@H]1N2C(=O)NCc1ccc(C)cc1	5.2	0.0	-0.7	1.0	13.6	.	.
O=C(c1cccn2c(=O)c3cc(Cl)ccc3nc12)N1CCC2(CC1)OCCO2	-174.6	i	14.2*	i	i	57.7*	73.3*
CCC(c1nnnn1-c1ccc(OC)cc1)N1CCC2(CC1)C(=O)NCN2c1ccccc1 (centres undefined)	-1.2	-2.6	0.3	-1.0	-3.9	.	.
